Experimental data as given in PMC7862700, “An all-to-all approach to the identification of sequence-specific readers for epigenetic DNA modifications on cytosine”.

Assays:
Test in all cases: DAPPL (digital affinity profiling via proximity ligation, sequencing); 10 mM Tris-HCl pH 7.5, 50 mM NaCl, 1 mM DTT, 4% glycerol, room temperature, 30 min; GST-TFs on glutathione beads, 16-mer random dsDNA library, 0.1% formaldehyde crosslink after washing; high values mean tight binding
Details in all cases: protein: recombinant; tags: N-terminal GST; dsDNA, one strand shown
[1] = biological target: T1, FLI1 (Homo sapiens, UniProt Q01543 1-452)
T1 sequence: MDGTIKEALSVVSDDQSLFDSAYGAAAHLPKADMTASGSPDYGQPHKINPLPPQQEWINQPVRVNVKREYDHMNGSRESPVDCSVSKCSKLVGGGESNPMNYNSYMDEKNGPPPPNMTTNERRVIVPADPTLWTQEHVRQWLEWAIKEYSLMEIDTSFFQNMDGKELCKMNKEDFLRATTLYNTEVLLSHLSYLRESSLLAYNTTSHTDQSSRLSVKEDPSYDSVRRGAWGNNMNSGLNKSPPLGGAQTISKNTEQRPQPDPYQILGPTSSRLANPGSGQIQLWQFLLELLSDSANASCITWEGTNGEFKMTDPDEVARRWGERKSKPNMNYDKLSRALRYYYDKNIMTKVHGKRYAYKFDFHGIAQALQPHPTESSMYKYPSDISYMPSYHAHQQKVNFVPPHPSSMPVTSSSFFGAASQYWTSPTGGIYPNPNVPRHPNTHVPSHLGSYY
Procedure, shortened: (§1)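 A tag-only sample was pooled with DNA-barcoded human transcription factors that had been expressed in yeast as GST fusions and captured on glutathione beads. The pools were incubated for 30 min at room temperature with 200 nmole of a random double-stranded 16-mer DNA library in Tris/NaCl/DTT/glycerol buffer, then washed, crosslinked with 0.1% formaldehyde, proximity-ligated (BsaI/T4 ligase, 1 h, 37 °C), PCR-amplified and sequenced on an Illumina NextSeq500. Binding signal is each hexamer's read frequency for a factor divided by its frequency for the tag-only sample.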

[2] = biological target: T2, ELK1 (Homo sapiens, UniProt P19419 1-428)
T2 sequence: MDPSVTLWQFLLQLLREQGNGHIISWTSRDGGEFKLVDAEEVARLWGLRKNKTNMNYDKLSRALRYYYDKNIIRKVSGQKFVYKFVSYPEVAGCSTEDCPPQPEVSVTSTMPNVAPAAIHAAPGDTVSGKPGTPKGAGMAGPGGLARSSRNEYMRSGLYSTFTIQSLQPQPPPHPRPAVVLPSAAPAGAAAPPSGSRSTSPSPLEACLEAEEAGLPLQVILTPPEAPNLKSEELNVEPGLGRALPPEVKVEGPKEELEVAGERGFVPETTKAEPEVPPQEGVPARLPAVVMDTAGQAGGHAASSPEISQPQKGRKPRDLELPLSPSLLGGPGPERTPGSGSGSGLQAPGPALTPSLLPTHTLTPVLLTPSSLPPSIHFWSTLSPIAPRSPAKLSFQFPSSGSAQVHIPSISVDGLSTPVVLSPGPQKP
Procedure, shortened: as §1

[3] = biological target: T3, GABPA (Homo sapiens, UniProt Q06546 1-454)
T3 sequence: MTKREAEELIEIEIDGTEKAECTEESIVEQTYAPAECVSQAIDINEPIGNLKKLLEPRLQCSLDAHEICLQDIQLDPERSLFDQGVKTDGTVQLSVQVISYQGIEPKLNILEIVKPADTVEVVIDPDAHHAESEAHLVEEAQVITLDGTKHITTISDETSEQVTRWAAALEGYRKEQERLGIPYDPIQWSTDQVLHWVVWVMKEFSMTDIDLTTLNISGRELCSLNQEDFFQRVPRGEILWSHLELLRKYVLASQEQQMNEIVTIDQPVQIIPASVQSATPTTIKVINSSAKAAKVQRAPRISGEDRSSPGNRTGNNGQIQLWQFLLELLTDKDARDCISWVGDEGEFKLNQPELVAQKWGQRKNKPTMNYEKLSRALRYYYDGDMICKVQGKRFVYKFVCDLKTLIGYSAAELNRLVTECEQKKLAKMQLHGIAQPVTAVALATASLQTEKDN
Procedure, shortened: as §1

[4] = biological target: T4, ERG (Homo sapiens, UniProt P11308 1-479)
T4 sequence: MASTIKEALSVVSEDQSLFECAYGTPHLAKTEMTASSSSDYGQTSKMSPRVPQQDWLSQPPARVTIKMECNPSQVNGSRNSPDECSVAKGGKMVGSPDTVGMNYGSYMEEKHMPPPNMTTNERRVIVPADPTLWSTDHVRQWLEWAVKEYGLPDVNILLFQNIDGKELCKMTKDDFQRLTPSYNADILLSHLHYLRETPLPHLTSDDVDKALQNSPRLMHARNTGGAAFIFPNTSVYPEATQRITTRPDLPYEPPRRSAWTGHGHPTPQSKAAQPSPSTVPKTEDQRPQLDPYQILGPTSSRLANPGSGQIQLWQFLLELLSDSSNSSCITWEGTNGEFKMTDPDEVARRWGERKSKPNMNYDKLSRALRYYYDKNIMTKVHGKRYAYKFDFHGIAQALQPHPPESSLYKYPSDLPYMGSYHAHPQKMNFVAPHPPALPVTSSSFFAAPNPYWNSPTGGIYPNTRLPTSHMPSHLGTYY
Procedure, shortened: as §1

[5] = biological target: ELF1 (Homo sapiens, UniProt P32519 1-619)
Procedure, shortened: as §1

[6] = biological target: T5, EHF (Homo sapiens, UniProt Q9NZC4 1-300)
T5 sequence: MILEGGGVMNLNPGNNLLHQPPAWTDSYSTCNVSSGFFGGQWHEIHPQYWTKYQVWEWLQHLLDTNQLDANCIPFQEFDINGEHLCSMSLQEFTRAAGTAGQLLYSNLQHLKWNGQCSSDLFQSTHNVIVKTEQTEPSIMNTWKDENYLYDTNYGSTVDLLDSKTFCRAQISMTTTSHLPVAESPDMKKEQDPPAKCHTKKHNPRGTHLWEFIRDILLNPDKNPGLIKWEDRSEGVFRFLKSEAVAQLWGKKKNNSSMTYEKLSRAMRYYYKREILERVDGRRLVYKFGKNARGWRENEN
Procedure, shortened: as §1

[7] = biological target: SPI1 (Homo sapiens, UniProt P17947 1-270)
Procedure, shortened: as §1

[8] = biological target: SPIB (Homo sapiens, UniProt Q01892 1-262)
Procedure, shortened: as §1

[9] = biological target: T6, ELK3 (Homo sapiens, UniProt P41970 1-407)
T6 sequence: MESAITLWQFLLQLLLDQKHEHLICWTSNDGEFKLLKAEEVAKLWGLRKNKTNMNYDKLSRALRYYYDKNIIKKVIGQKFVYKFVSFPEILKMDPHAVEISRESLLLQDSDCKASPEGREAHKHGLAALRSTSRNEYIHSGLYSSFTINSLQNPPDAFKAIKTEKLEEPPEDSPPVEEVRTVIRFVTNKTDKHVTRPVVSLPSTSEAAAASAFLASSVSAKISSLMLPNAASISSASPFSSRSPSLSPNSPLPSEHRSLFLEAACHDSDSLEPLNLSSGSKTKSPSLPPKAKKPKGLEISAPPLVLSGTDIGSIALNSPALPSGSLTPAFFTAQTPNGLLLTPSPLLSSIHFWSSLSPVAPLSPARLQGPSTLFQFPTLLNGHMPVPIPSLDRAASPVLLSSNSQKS
Procedure, shortened: as §1

ELF1, sequence (P32519 whole entry): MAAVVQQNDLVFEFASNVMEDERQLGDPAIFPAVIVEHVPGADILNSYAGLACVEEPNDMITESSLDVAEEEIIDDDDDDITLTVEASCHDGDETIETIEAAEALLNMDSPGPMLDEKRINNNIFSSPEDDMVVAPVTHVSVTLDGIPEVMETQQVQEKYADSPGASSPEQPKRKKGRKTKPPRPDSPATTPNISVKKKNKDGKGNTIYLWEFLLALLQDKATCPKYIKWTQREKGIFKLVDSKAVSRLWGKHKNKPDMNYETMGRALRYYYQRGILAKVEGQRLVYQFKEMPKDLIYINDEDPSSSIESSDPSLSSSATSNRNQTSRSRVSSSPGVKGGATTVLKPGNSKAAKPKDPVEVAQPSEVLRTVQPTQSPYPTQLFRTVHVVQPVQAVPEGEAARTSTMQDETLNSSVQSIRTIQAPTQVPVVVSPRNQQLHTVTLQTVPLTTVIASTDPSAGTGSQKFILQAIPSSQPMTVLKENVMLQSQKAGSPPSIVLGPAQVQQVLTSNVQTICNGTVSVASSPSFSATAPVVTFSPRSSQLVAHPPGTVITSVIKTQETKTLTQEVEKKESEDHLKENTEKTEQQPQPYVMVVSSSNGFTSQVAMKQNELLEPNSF
SPIB, sequence (Q01892 whole entry): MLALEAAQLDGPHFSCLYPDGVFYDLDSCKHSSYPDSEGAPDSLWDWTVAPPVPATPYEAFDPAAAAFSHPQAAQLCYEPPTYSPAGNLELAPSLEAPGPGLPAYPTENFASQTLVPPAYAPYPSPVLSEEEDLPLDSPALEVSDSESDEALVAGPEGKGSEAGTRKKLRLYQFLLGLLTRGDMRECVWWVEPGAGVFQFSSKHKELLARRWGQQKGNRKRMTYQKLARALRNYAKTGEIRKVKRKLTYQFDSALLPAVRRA

GCAAAT
binding signal [1]: 1.05 fold enrichment (6-mer frequency, TF over GST control) | binding signal [2]: 1.04 fold enrichment (6-mer frequency, TF over GST control) | binding signal [3]: 1.04 fold enrichment (6-mer frequency, TF over GST control) | binding signal [4]: 1.18 fold enrichment (6-mer frequency, TF over GST control) | binding signal [5]: 1.11 fold enrichment (6-mer frequency, TF over GST control) | binding signal [6]: 1.03 fold enrichment (6-mer frequency, TF over GST control) | binding signal [7]: 1.02 fold enrichment (6-mer frequency, TF over GST control) | binding signal [8]: 1.14 fold enrichment (6-mer frequency, TF over GST control) | binding signal [9]: 1.01 fold enrichment (6-mer frequency, TF over GST control)

GCACAA
binding signal [1]: 1.1 fold enrichment (6-mer frequency, TF over GST control) | binding signal [2]: 1.13 fold enrichment (6-mer frequency, TF over GST control) | binding signal [3]: 1.09 fold enrichment (6-mer frequency, TF over GST control) | binding signal [4]: 1.1 fold enrichment (6-mer frequency, TF over GST control) | binding signal [5]: 1.09 fold enrichment (6-mer frequency, TF over GST control) | binding signal [6]: 1.1 fold enrichment (6-mer frequency, TF over GST control) | binding signal [7]: 1.05 fold enrichment (6-mer frequency, TF over GST control) | binding signal [8]: 1.09 fold enrichment (6-mer frequency, TF over GST control) | binding signal [9]: 1.12 fold enrichment (6-mer frequency, TF over GST control)

ATGATC
binding signal [1]: 1.2 fold enrichment (6-mer frequency, TF over GST control) | binding signal [2]: 1.17 fold enrichment (6-mer frequency, TF over GST control) | binding signal [3]: 1.3 fold enrichment (6-mer frequency, TF over GST control) | binding signal [4]: 1.1 fold enrichment (6-mer frequency, TF over GST control) | binding signal [5]: 1.22 fold enrichment (6-mer frequency, TF over GST control) | binding signal [6]: 1.28 fold enrichment (6-mer frequency, TF over GST control) | binding signal [7]: 1.15 fold enrichment (6-mer frequency, TF over GST control) | binding signal [8]: 1.18 fold enrichment (6-mer frequency, TF over GST control) | binding signal [9]: 1.31 fold enrichment (6-mer frequency, TF over GST control)

CCATCA
binding signal [1]: 1.26 fold enrichment (6-mer frequency, TF over GST control) | binding signal [2]: 1.21 fold enrichment (6-mer frequency, TF over GST control) | binding signal [3]: 1.22 fold enrichment (6-mer frequency, TF over GST control) | binding signal [4]: 1.15 fold enrichment (6-mer frequency, TF over GST control) | binding signal [5]: 1.29 fold enrichment (6-mer frequency, TF over GST control) | binding signal [6]: 1.18 fold enrichment (6-mer frequency, TF over GST control) | binding signal [7]: 1.19 fold enrichment (6-mer frequency, TF over GST control) | binding signal [8]: 1.17 fold enrichment (6-mer frequency, TF over GST control) | binding signal [9]: 1.2 fold enrichment (6-mer frequency, TF over GST control)

GCTACG
binding signal [1]: 1.29 fold enrichment (6-mer frequency, TF over GST control) | binding signal [2]: 1.22 fold enrichment (6-mer frequency, TF over GST control) | binding signal [3]: 1.11 fold enrichment (6-mer frequency, TF over GST control) | binding signal [4]: 1.11 fold enrichment (6-mer frequency, TF over GST control) | binding signal [5]: 1.17 fold enrichment (6-mer frequency, TF over GST control) | binding signal [6]: 1.19 fold enrichment (6-mer frequency, TF over GST control) | binding signal [7]: 1.04 fold enrichment (6-mer frequency, TF over GST control) | binding signal [8]: 1.16 fold enrichment (6-mer frequency, TF over GST control) | binding signal [9]: 1.26 fold enrichment (6-mer frequency, TF over GST control)

ACTTAC
binding signal [1]: 1.14 fold enrichment (6-mer frequency, TF over GST control) | binding signal [2]: 1.17 fold enrichment (6-mer frequency, TF over GST control) | binding signal [3]: 1.2 fold enrichment (6-mer frequency, TF over GST control) | binding signal [4]: 1.1 fold enrichment (6-mer frequency, TF over GST control) | binding signal [5]: 1.18 fold enrichment (6-mer frequency, TF over GST control) | binding signal [6]: 1.28 fold enrichment (6-mer frequency, TF over GST control) | binding signal [7]: 1.27 fold enrichment (6-mer frequency, TF over GST control) | binding signal [8]: 1.1 fold enrichment (6-mer frequency, TF over GST control) | binding signal [9]: 1.12 fold enrichment (6-mer frequency, TF over GST control)

TCCTGA
binding signal [1]: 1.43 fold enrichment (6-mer frequency, TF over GST control) | binding signal [2]: 1.45 fold enrichment (6-mer frequency, TF over GST control) | binding signal [3]: 1.47 fold enrichment (6-mer frequency, TF over GST control) | binding signal [4]: 1.5 fold enrichment (6-mer frequency, TF over GST control) | binding signal [5]: 1.41 fold enrichment (6-mer frequency, TF over GST control) | binding signal [6]: 1.45 fold enrichment (6-mer frequency, TF over GST control) | binding signal [7]: 1.47 fold enrichment (6-mer frequency, TF over GST control) | binding signal [8]: 1.46 fold enrichment (6-mer frequency, TF over GST control) | binding signal [9]: 1.54 fold enrichment (6-mer frequency, TF over GST control)
